According to PubChem BioAssay (NCATS):
“And” between values parts separate entries of the source, which are not always exact repeats. Equal values may be shown once. Records with an inconclusive call do not appear. A call without a number means that no potency is given here. The source made the active and inactive calls. Calls come from the whole dose curve; as a rule, active = well fitted curve in the direction sought with a large enough effect; inconclusive = small, poorly fitted or top-dose-only effect, or another doubt; inactive = no such curve, though single readings can be large; an effect the other way counts as inactive or inconclusive.

Columns and labels:
[1] = biological target: Lysine-specific demethylase 5B (Homo sapiens) (UniProt Q9UGL1); assay: Optimization screen for KDM5B Histone Demethylases FDH coupled qHTS against the LOPAC library (AID 1347166)
Sequence of Lysine-specific demethylase 5B (Homo sapiens) (Q9UGL1 whole entry, looked up): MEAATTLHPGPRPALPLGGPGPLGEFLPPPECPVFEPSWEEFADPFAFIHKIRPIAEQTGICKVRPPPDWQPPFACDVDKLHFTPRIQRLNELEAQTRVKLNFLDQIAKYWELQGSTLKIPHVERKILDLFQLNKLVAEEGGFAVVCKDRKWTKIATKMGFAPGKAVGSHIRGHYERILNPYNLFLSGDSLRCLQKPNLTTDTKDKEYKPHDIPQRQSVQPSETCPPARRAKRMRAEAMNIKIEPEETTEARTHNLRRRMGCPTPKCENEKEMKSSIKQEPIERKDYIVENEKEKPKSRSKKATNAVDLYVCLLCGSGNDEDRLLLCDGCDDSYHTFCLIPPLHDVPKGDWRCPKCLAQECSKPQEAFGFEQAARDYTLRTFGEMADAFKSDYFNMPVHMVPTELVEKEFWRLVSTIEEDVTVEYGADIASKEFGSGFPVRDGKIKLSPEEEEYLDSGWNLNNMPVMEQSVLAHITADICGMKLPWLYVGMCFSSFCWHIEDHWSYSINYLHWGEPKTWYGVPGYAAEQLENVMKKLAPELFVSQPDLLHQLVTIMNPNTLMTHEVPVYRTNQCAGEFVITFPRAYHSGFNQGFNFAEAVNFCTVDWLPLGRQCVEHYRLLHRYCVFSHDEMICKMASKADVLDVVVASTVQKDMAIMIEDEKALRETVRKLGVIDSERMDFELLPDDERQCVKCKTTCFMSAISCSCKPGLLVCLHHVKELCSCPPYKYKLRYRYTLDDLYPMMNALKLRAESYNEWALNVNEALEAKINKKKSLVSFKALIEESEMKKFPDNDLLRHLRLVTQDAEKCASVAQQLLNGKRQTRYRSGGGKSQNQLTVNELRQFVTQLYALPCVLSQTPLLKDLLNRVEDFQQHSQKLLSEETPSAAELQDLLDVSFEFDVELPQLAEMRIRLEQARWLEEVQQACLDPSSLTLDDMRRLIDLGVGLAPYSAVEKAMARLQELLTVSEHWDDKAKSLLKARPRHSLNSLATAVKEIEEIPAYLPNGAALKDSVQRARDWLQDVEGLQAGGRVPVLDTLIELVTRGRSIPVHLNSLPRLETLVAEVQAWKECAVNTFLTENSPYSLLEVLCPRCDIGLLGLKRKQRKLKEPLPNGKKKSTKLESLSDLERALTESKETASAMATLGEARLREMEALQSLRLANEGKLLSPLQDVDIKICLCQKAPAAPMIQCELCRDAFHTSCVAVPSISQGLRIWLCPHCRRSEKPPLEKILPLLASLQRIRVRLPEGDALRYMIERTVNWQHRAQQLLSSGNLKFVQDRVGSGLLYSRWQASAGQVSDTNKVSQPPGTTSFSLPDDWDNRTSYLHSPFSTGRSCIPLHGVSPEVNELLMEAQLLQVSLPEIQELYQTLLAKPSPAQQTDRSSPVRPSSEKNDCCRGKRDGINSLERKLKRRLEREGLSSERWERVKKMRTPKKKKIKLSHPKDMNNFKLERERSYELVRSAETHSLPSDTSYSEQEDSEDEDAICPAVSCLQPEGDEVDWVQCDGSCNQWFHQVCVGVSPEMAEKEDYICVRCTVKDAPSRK
How it was run: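 KDM5BDeltaAP (200nM final) preincubated 10 min with compound, then 12.5uM H3K4Me3, 25uM a-ketoglutarate, ascorbate, Fe(II), NAD+ and FDH added; 50mM HEPES pH 7.5, 0.01% Tween-20. NADH fluorescence (340/450 nm) change over 30 min, room temperature.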

[2] = qHTS to identify inhibitors of the type 1 interferon - major histocompatibility complex class I in skeletal muscle: primary screen against the NCATS LOPAC collection (AID 1347405);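 note: lytic HiBiT luminescence reporting HLA-B protein level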
How it was run: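 Immortalized human C25cl48 myoblasts with HiBiT knocked into endogenous HLA-B*08:01 were stimulated with 4.0 ng/ml IFN-beta and given compounds in a 7-point, 1:4.3 titration from 46 uM final; after 24 hrs, lytic HiBiT luminescence was read.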

[3] = qHTS for inhibitors of adenylyl cyclases using a fission yeast platform: a pilot screen against the NCATS LOPAC library (AID 1347410)
How it was run: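 S. pombe CHP2027 (AC9-GNAS-PDE4D2) carrying a PKA-repressed fbp1-GFP reporter was exposed to LOPAC compounds (final up to 57 µM) for 18 h at 30C in the dark, in EMM with histidine, lysine and uracil; GFP gain-of-signal read by laser scanning cytometry.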

[4] = Validation qHTS assay for inhibitors of Activation Induced Cytidine Deaminase (AID): UDG Counterscreen signal (AID 1347427); note: potency is the fitted concentration of half-maximal effect
How it was run: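 Counterscreen read of UDG activity (2 U/mL, 4/3x) in the FRET deamination format with AID (1 uM, 4/3x), DJC20/DJC23 substrates (250 nM, 4x), 4 h at room temperature. NaOH stop, fluorescence at 560 ex/665 em.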

[5] = biological target: Single-stranded DNA cytosine deaminase (Homo sapiens) (UniProt Q9GZX7); assay: Validation qHTS assay for inhibitors of Activation Induced Cytidine Deaminase (AID): AID signal (AID 1347429)
Sequence of Single-stranded DNA cytosine deaminase (Homo sapiens) (Q9GZX7 whole entry, looked up): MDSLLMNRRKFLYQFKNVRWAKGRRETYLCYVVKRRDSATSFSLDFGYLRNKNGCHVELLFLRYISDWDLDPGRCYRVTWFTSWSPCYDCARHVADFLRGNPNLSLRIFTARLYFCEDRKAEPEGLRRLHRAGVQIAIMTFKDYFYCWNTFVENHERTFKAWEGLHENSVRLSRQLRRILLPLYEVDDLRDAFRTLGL
How it was run: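 AID and UDG were combined and compounds added at final up to 114 uM, then DJC20/DJC23 FRET substrate was added for 4 hr at room temperature. NaOH was then added for 30 min before fluorescence was read at 540/590 nm.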

[6] = Primary qHTS for inhibitors of La Crosse Virus (LACV) - induced cell death in SH-SY5Y cells (AID 1508616); note: potency is the fitted concentration of half-maximal effect
How it was run: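 Luminescent ATP readout (ATPLite 1step, 5 min room temperature) measured rescue from LACV-induced death after 6 days of infection at 0.01 MOI; normalized to infected DMSO wells and uninfected DMSO wells.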

[7] = qHTS to identify inhibitors of the type 1 interferon - major histocompatibility complex class I in skeletal muscle: primary screen against the NCATS Pharmaceutical Collection (AID 1347407);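 note: luminescence of HiBiT knocked into endogenous HLA-B as interferon-induced MHC class I level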
How it was run: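 Immortalized human myoblasts (C25cl48) with HiBiT knocked into endogenous HLA-B*08:01 were stimulated with 4 ng/ml IFN-beta and treated with compounds (8-point, 1:5, top 46 uM final) for 24 h at 37 C; HiBiT lytic luminescence read.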

[8] = biological target: Protein phosphatase 1D (Homo sapiens) (UniProt O15297); assay: RapidFire Mass Spectrometry qHTS Assay for Modulators of WT P53-Induced Phosphatase 1 (WIP1) (AID 1347424);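 note: amount of dephosphorylated VEPPL-S-QETFS peptide product formed by WIP1; series mostly up to about 63 µM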
Sequence of Protein phosphatase 1D (Homo sapiens) (O15297 whole entry, looked up): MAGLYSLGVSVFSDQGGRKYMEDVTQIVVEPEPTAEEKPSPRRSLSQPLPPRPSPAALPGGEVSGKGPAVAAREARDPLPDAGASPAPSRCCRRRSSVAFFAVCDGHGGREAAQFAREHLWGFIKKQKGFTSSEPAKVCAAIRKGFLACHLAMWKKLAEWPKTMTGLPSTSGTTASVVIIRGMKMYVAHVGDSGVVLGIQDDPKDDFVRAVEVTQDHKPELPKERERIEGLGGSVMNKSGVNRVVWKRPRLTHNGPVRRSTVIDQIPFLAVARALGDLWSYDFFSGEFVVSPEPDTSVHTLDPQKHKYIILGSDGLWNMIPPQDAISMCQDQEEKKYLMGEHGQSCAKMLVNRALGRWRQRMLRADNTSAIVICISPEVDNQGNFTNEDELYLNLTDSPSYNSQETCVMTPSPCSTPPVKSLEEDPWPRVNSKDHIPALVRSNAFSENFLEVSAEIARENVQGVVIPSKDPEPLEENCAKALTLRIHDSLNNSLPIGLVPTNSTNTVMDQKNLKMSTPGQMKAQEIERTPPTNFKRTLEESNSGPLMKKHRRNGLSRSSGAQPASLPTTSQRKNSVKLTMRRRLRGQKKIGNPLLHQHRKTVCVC
How it was run: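 10 nM WIP1 + cpd, 1 h RT; + 2 uM VEPPL-pS-QETFS, 5 min RT; stop 0.5% formic acid; labelled product standard 1 uM; RapidFire MS. Buffer 50 mM Tris pH 7.5, 30 mM MgCl2, 1 mM TCEP.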

[9] = biological target: Protein phosphatase 1D (Homo sapiens) (UniProt O15297); assay: Rhodamine-PBP qHTS Assay for Modulators of WT P53-Induced Phosphatase 1 (WIP1) (AID 1347425)
How it was run: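 WIP1 (5 nM final) was preincubated with compound for 1 hour at room temperature. It then dephosphorylated 10 uM VEPPL-pS-QETFS peptide in Tris-HCl pH 7.5 with 30 mM MgCl2. Released Pi was detected by 10 uM Rh-PBP fluorescence (ex 525/em 598 nm) read at 1-min intervals for 11 min, as delta f1 - f0.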

[10] = qHTS to identify inhibitors of the type 1 interferon - major histocompatibility complex class I in skeletal muscle: primary screen against the NCATS Mechanism Interrogation Plate v5.0 (MIPE) Libary (AID 1347411); note: nearly all actives have a fitted effect of over 65% in size
How it was run: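 Immortalized human C25cl48 myoblasts with HiBit knocked into endogenous HLA-B*08:01 were stimulated with 4.0 ng/ml IFN-beta and exposed to compounds (11-point 1:3 titration, top 46 uM final) for 24 hrs at 37 C; HiBiT lytic luminescence measured.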

[11] = tested on: Zika virus NS2B-NS3 protease (linked construct); assay: 384 well plate NINDS Rhodamine confirmatory qHTS for Zika virus inhibitors (AID 1347164);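 note: fluorescence from protease cleavage of Ac-LKRR-rhodamine 110 substrate; top concentration of the series differs between compounds; nearly all actives have a fitted effect of over 65% in size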
How it was run: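 Linked protease at a final 5 nM, 30 nM or 60 nM was preincubated ~15 min with compounds, then given 10 microM Ac-LKRR-Rhodamine 110. Fluorescence (ex 485/em 538 nm) after 25 min in the dark at room temperature.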

[12] = Vero cells viability qHTS for Zika virus inhibitors (AID 1347167)
How it was run: (§1)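 Compounds were tested in concentration series on cells grown in DMEM containing 4% FBS. After 24 to 48 hours, cellular ATP was measured by luminescence with CellTiter Glo.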

[13] = HepG2 cells viability qHTS for Zika virus inhibitors (AID 1347168)
How it was run: as §1

[14] = Tertiary RLuc qRT-PCR qHTS assay for Zika virus inhibitors (AID 1347169); note: nearly all actives have a fitted effect of over 55% in size; note: potency is the fitted concentration of half-maximal effect
How it was run: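 Vero cells (1,000 per well) plated overnight at 37 degrees C, treated with compound in DMSO, then infected with recombinant ZIKV-RLuc (Cambodian) at MOI 1-2 for 48-72 hrs. Live-cell Renilla luciferase substrate added; luminescence read after 1-1.5 hrs.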

[15] = Confirmatory screen NINDS Rhodamine qHTS for Zika virus inhibitors (AID 1347161); note: nearly all actives have a fitted effect of over 60% in size; note: potency is the fitted concentration of half-maximal effect
How it was run: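 Kinetic fluorescence (Ex 480 nm, Em 540 nm) over 15 min with 1.5 microM Rhodamine110 peptide and 25 nM linked protease.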

## CC1(C)C(=O)N(CCN2CCC(C(=O)c3ccc(F)cc3)CC2)c2ccccc21
[1]
  outcome: inactive
[2]
  Potency: inactive
[3]
  outcome: inactive
[4]
  Potency: inactive
[5]
  outcome: inactive
[6]
  Potency: inactive

## C[C@@H](c1ncncc1F)[C@](O)(Cn1cncn1)c1ccc(F)cc1F
[2]
  Potency: inactive
[3]
  outcome: inactive

## NNc1nncc2ccccc12
[2]
  Potency: inactive
[7]
  Potency: inactive
[3]
  outcome: inactive
[8]
  Potency: inactive
[9]
  outcome: inactive
[4]
  Potency: 39.8 µM (active)
[6]
  Potency: inactive

## NCCCCNCCCN
[1]
  outcome: inactive
[2]
  Potency: inactive
[3]
  outcome: inactive
[4]
  Potency: inactive
[5]
  outcome: inactive
[6]
  Potency: inactive

## Nc1nc(N)c(N=O)c(OCC2CCCCC2)n1
[1]
  outcome: inactive
[3]
  outcome: inactive
[10]
  Potency: inactive
[4]
  Potency: inactive
[5]
  outcome: inactive
[6]
  Potency: inactive

## CC(=O)N1CCN(c2ccc(OC[C@H]3CO[C@](Cn4ccnc4)(c4ccc(Cl)cc4Cl)O3)cc2)CC1
[1]
  outcome: inactive
[2]
  Potency: inactive
[3]
  outcome: inactive
[4]
  Potency: inactive
[5]
  outcome: inactive
[6]
  Potency: inactive

## Cc1cccc(C#Cc2ccccc2)n1
[1]
  outcome: inactive
[2]
  Potency: inactive
[3]
  outcome: inactive
[4]
  Potency: inactive
[5]
  outcome: inactive
[6]
  Potency: inactive

## C[C@@H](N)C1CCC(C(=O)Nc2ccncc2)CC1 (stereo not given in full)
[1]
  outcome: inactive
[2]
  Potency: inactive
[3]
  outcome: inactive
[10]
  Potency: inactive
[4]
  Potency: inactive
[5]
  outcome: inactive
[6]
  Potency: inactive

## O=C(O)CCNC(=O)c1ccc(N=Nc2ccc(O)c(C(=O)O)c2)cc1
[7]
  Potency: inactive
[10]
  Potency: inactive
[8]
  Potency: inactive
[9]
  outcome: inactive
[6]
  Potency: inactive

## O=C(CCc1ccc(O)cc1)c1c(O)cc(O)cc1O
[2]
  Potency: inactive
[3]
  outcome: inactive
[4]
  Potency: inactive
[5]
  outcome: inactive
[6]
  Potency: inactive

## O=c1ccc2ccc(O)c(O)c2o1
[2]
  Potency: inactive
[3]
  outcome: inactive
[4]
  Potency: inactive
[5]
  outcome: inactive
[6]
  Potency: inactive

## COc1c2occc2cc2ccc(=O)oc12
[11]
  Potency: inactive
[12]
  Potency: inactive
[13]
  Potency: inactive
[14]
  Potency: inactive
[7]
  Potency: inactive
[10]
  Potency: inactive
[8]
  Potency: inactive
[9]
  outcome: inactive
[6]
  Potency: inactive

## CC1Cc2ccccc2N1NC(=O)c1ccc(Cl)c(S(N)(=O)=O)c1 (stereo not given)
[7]
  Potency: inactive
[10]
  Potency: inactive
[8]
  Potency: inactive
[9]
  outcome: inactive
[6]
  Potency: inactive

## CC1(C)NC(=O)N(c2ccc([N+](=O)[O-])c(C(F)(F)F)c2)C1=O
[1]
  outcome: inactive
[2]
  Potency: inactive
[7]
  Potency: inactive
[3]
  outcome: inactive
[10]
  Potency: inactive
[8]
  Potency: inactive
[9]
  outcome: inactive
[4]
  Potency: inactive
[5]
  outcome: inactive
[6]
  Potency: inactive

## CS(=O)(=O)OCCCCOS(C)(=O)=O
[7]
  Potency: inactive
[10]
  Potency: inactive
[8]
  Potency: inactive
[9]
  outcome: inactive
[6]
  Potency: inactive

## Nc1nc(OCc2ccccc2)c2[nH]cnc2n1
[1]
  outcome: inactive
[3]
  outcome: inactive
[4]
  Potency: inactive
[5]
  outcome: inactive
[6]
  Potency: inactive

## Cc1cc(O)c2c(c1)C(=O)c1cc(O)cc(O)c1C2=O
[1]
  outcome: inactive
[2]
  Potency: inactive
[3]
  outcome: inactive
[10]
  Potency: inactive
[4]
  Potency: inactive
[5]
  outcome: inactive
[6]
  Potency: inactive

## Clc1ccc2c(N3CCN(CCCN4CCN(c5ccnc6cc(Cl)ccc56)CC4)CC3)ccnc2c1
[2]
  Potency: inactive
[3]
  outcome: inactive

## Cc1nc(-c2ccc(OCC(C)C)c(C#N)c2)sc1C(=O)O
[15]
  Potency: 31.2 µM (active)
[12]
  Potency: inactive
[13]
  Potency: inactive
[14]
  Potency: inactive
[7]
  Potency: inactive
[10]
  Potency: inactive
[8]
  Potency: inactive
[9]
  outcome: inactive
[6]
  Potency: inactive

## CCc1nc(N)nc(N)c1-c1ccc(Cl)cc1
[15]
  Potency: inactive
[12]
  Potency: inactive
[14]
  Potency: 11.7 µM (active) and 16.5 µM (active)
[10]
  Potency: inactive
[8]
  Potency: inactive
[9]
  outcome: inactive
[6]
  Potency: inactive

## O=C(O)c1cccnc1Nc1cccc(C(F)(F)F)c1
[1]
  outcome: inactive
[2]
  Potency: inactive
[7]
  Potency: inactive
[3]
  outcome: inactive
[9]
  outcome: inactive
[4]
  Potency: inactive
[5]
  outcome: inactive
[6]
  Potency: inactive

## Cc1ccc(S(=O)(=O)NC(=O)NN2CC3CCCC3C2)cc1 (stereo not given)
[7]
  Potency: inactive
[10]
  Potency: inactive
[8]
  Potency: inactive
[9]
  outcome: inactive
[6]
  Potency: inactive

## O=C1c2c(O)cc(O)cc2OC(c2ccc(O)c(O)c2)C1O (stereo not given)
[2]
  Potency: inactive
[3]
  outcome: inactive
[4]
  Potency: inactive
[5]
  outcome: inactive
[6]
  Potency: inactive

## O=C(O)c1cn(-c2ccc(F)cc2)c2cc(N3CCNCC3)c(F)cc2c1=O
[12]
  Potency: inactive
[13]
  Potency: inactive
[14]
  Potency: inactive
[7]
  Potency: inactive
[8]
  Potency: inactive
[9]
  outcome: inactive
[6]
  Potency: inactive

## C[C@H](Cc1ccc(O)c(O)c1)[C@@H](C)Cc1ccc(O)c(O)c1
[2]
  Potency: inactive
[3]
  outcome: inactive
[10]
  Potency: inactive
[5]
  outcome: inactive
[6]
  Potency: 1 µM (active)
